Experimental data from PubChem BioAssay.

The molecules below were run against NADPH oxidase 5 (Homo sapiens) (UniProt Q96PH1) (assay: NOX5-dependent H2O2 signal modulators, primary screen, NOX inhibitor project, cell-based, HEK293-NOX5, Amplex Red fluorescence (AID 1161)). Conditions: HEK293-NOX5, ionomycin, 45 min, higher = more signal.
NADPH oxidase 5 (Homo sapiens), sequence (Q96PH1 whole entry, looked up): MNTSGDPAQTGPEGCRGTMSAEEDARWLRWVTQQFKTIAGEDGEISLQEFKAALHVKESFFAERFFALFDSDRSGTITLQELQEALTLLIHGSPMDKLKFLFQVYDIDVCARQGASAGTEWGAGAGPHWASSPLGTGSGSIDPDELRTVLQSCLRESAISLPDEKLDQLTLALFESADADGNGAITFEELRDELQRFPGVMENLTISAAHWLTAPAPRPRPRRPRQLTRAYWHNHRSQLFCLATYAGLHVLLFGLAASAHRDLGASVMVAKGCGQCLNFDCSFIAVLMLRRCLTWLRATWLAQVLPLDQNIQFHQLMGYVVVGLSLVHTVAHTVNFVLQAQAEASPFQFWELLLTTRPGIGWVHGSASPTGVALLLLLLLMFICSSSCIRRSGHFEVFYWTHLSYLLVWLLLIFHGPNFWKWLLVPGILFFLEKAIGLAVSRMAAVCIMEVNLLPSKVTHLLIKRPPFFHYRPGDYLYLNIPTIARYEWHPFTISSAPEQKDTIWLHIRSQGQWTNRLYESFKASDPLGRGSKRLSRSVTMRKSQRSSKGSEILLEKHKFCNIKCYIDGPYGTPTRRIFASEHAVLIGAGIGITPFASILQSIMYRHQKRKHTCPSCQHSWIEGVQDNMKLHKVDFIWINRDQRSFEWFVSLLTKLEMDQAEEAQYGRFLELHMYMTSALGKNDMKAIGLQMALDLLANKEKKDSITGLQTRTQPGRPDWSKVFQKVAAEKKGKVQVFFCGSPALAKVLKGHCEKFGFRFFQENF

SMILES | z-score
CCOC(=O)[C@H](Cc1ccccc1)NC(=O)CCC1CC(OC(=O)NCc2cccc3ccccc23)CC2(CCCC(COC(=O)NCc3cccc(C(F)(F)F)c3)O2)O1 (stereo partly specified) | -0.162
COC(=O)CC=C[C@@H](C)[C@@H](C=NOC(C)CN1CCCc2nc(C)c(C)cc21)OC (stereo partly specified) | 0.372
COC(=O)[C@@H]1CC[C@H](C)[C@@H](c2ccc(C)cc2)N1C(=O)c1ccc(C=NO[C@H](C)c2cn([C@H](CO)Cc3ccccc3)nn2)cc1 | -1.71
CO[C@@H]1C=CCC(=O)N[C@@H](C)C(=O)OC[C@@H](OC)[C@H](C)CCCC(=O)OC[C@H]1C | 0.645
COc1ccc(O[C@H]2C=C[C@@H](c3ccccc3)O[C@@H]2CON=C(C)C)cc1 | -0.684
CCOC(=O)[C@H](CC(C)C)NC(=O)CCC1CC(OC(=O)NCc2cccc3ccccc23)CC2(CCCC(COC(=O)NCCOC)O2)O1 (stereo partly specified) | -0.464
CCCCC#C[C@@H]1C=C[C@H](Oc2ccc(C(=O)OC)cc2)[C@@H](COC(=O)OCC)O1 | 1.03
Cc1ccc(S(=O)(=O)n2c3ccccc3c3nnc(C(=O)c4ccccc4)nc32)cc1 | -0.341
COc1ccc(O[C@H]2C=C[C@@H](c3ccccc3)O[C@@H]2CON=CC[C@@H]2C=C[C@H](OC(C)=O)[C@@H](COC(C)=O)O2)cc1 | -1.01
O=C(NN=C1C[C@@H](O)[C@@H](O)[C@@H]2[C@@H]3C(=O)N(Cc4ccccc4)C(=O)[C@@H]3CC[C@@H]12)OCc1ccccc1 | 0.224
COc1ccc(O[C@H]2C=C[C@@H](c3ccccc3)O[C@@H]2COC(=O)CCC(C)=NO[C@@H]2O[C@H](COC(C)=O)[C@@H](OC(C)=O)[C@H](OC(C)=O)[C@H]2OC(C)=O)cc1 | 0.222
